Results filed as inconclusive are left out. Unmarked numbers belong to inactive results. Active and inactive are the calls of the source. The call rests on the fitted dose curve; in most records, active means well fitted curve in the direction sought with a large enough effect; inconclusive means small, poorly fitted or top-dose-only effect, or another doubt; inactive means no such curve, though single readings can be large; an effect the other way counts as inactive or inconclusive.
Test: BET inhibitor-based combinations targeting novel dependencies in MECOM-rearranged (r) AML: SET-2 cell line (AID 2202231); further: nearly all actives have a fitted effect of over 35% in size;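 on viability: plate controls were DMSO treated cells for no effect and wells without cells for full effect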
Conditions: SET-2 AML cells viability, CellTiter-Glo luminescence, 48 h; viability: active compounds read low, concentration not given here
Method in brief: (§1)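 Each compound was tested at eleven concentrations on cells seeded at 500/well. After two days' incubation, ATP-based luminescence reported viability; responses relative to DMSO and blank wells yielded AUC and cell-line-centred Z-AUC.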
Potency means the concentration at half of the fitted maximal effect.

| Structure (SMILES) | viability | Potency |
| --- | --- | --- |
| COc1ccc2cc([C@H](C)C(=O)O)ccc2c1 | 116% |  |
| CC(C)N(CCC(=O)c1ccc2ccccc2c1)Cc1ccccc1 |  | 8.33 µM (active) |
| CCCc1nn(C)c2c(=O)[nH]c(-c3cc(S(=O)(=O)N4CCN(C)CC4)ccc3OCC)nc12 | 114% |  |
| COC(=O)[C@@H]1[C@H]2C[C@H]3c4[nH]c5ccccc5c4CCN3C[C@@H]2CC[C@@H]1O | 106% |  |

Test: BET inhibitor-based combinations targeting novel dependencies in MECOM-rearranged (r) AML: OCI-AML3 cell line (AID 2202232); further: nearly all actives have a fitted effect of over 35% in size;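 on viability (% of control): plate controls were DMSO vehicle wells for no effect and wells without cells for full effect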
Conditions: CellTiter-Glo luminescence, 48 h; Potency: OCI-AML3 viability; series mostly up to 46 µM; viability (% of control): at the top concentration
Method in brief: as §1

| Structure (SMILES) | Potency | viability (% of control) |
| --- | --- | --- |
| O=S(=O)(c1cccc2c(I)cccc12)N1CCCNCC1 | 20.9 µM (active) |  |
| COc1ccc2cc([C@H](C)C(=O)O)ccc2c1 |  | 133% |
| CC(C)N(CCC(=O)c1ccc2ccccc2c1)Cc1ccccc1 | 4.17 µM (active) |  |
| CCCc1nn(C)c2c(=O)[nH]c(-c3cc(S(=O)(=O)N4CCN(C)CC4)ccc3OCC)nc12 |  | 94.8% |

Test: BET inhibitor-based combinations targeting novel dependencies in MECOM-rearranged (r) AML: MV-4-11 cell line (AID 2202233); further: nearly all actives have a fitted effect of over 45% in size;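 on viability, % of control: plate controls were DMSO for no effect and blank wells for full effect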
Conditions: MV-4-11 AML viability, CellTiter-Glo luminescence, 48 h; series mostly up to 46 µM; viability, % of control: at the top concentration
Method in brief: (§2)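 First, 500 cells per well were seeded; next, drugs were pinned as 11-point doses; then plates sat 48 hr in the incubator; finally CellTiter-Glo was added and luminescence read, with AUC and Z-AUC computed.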

| Structure (SMILES) | viability, % of control | Potency |
| --- | --- | --- |
| O=S(=O)(c1cccc2c(I)cccc12)N1CCCNCC1 | 97.3% |  |
| COc1ccc2cc([C@H](C)C(=O)O)ccc2c1 | 139% |  |
| CC(C)N(CCC(=O)c1ccc2ccccc2c1)Cc1ccccc1 |  | 2.09 µM (active) |
| CCCc1nn(C)c2c(=O)[nH]c(-c3cc(S(=O)(=O)N4CCN(C)CC4)ccc3OCC)nc12 | 96.2% |  |

Test: BET inhibitor-based combinations targeting novel dependencies in MECOM-rearranged (r) AML: HNT-34 cell line (AID 2202234); further: nearly all actives have a fitted effect of over 35% in size;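 on viability (% of control): plate controls were vehicle wells for no effect and cell-free wells for full effect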
Conditions: HNT-34 AML viability, CellTiter-Glo luminescence, 48 h; series mostly up to 46 µM; viability (% of control): at the top concentration
Method in brief: as §2

| Structure (SMILES) | viability (% of control) | Potency |
| --- | --- | --- |
| O=S(=O)(c1cccc2c(I)cccc12)N1CCCNCC1 | 86.7% |  |
| COc1ccc2cc([C@H](C)C(=O)O)ccc2c1 | 106% |  |
| CC(C)N(CCC(=O)c1ccc2ccccc2c1)Cc1ccccc1 |  | 5.25 µM (active) |
| CCCc1nn(C)c2c(=O)[nH]c(-c3cc(S(=O)(=O)N4CCN(C)CC4)ccc3OCC)nc12 | 102% |  |
| COC(=O)[C@@H]1[C@H]2C[C@H]3c4[nH]c5ccccc5c4CCN3C[C@@H]2CC[C@@H]1O | 67.9% |  |

Test: BET inhibitor-based combinations targeting novel dependencies in MECOM-rearranged (r) AML: UCSD-AML1 cell line (AID 2202235); further: nearly all actives have a fitted effect of over 40% in size;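 on viability (% of control): plate controls were DMSO vehicle wells for no effect and blank wells for full effect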
Conditions: UCSD-AML1 AML cells viability, CellTiter-Glo, 48 h; series mostly up to 46 µM; viability (% of control): at the top concentration
Method in brief: as §2

| Structure (SMILES) | viability (% of control) | Potency |
| --- | --- | --- |
| O=S(=O)(c1cccc2c(I)cccc12)N1CCCNCC1 | 96% |  |
| COc1ccc2cc([C@H](C)C(=O)O)ccc2c1 | 118% |  |
| CC(C)N(CCC(=O)c1ccc2ccccc2c1)Cc1ccccc1 |  | 4.17 µM (active) |
| CCCc1nn(C)c2c(=O)[nH]c(-c3cc(S(=O)(=O)N4CCN(C)CC4)ccc3OCC)nc12 | 103% |  |

Test: BET inhibitor-based combinations targeting novel dependencies in MECOM-rearranged (r) AML: AML-191 cell line (AID 2202236; further: nearly all actives have a fitted effect of over 35% in size;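 on viability (% of control): plate controls were vehicle wells for no effect and wells without cells for full effect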)
Conditions: AML-191 viability, CellTiter-Glo luminescence, 48 h; series mostly up to 46 µM; viability (% of control): at the top concentration
Method in brief: as §1

| Structure (SMILES) | viability (% of control) | Potency |
| --- | --- | --- |
| O=S(=O)(c1cccc2c(I)cccc12)N1CCCNCC1 | 93.6% |  |
| COc1ccc2cc([C@H](C)C(=O)O)ccc2c1 | 112% |  |
| CC(C)N(CCC(=O)c1ccc2ccccc2c1)Cc1ccccc1 |  | 6.61 µM (active) |
| CCCc1nn(C)c2c(=O)[nH]c(-c3cc(S(=O)(=O)N4CCN(C)CC4)ccc3OCC)nc12 | 92.5% |  |
| COC(=O)[C@@H]1[C@H]2C[C@H]3c4[nH]c5ccccc5c4CCN3C[C@@H]2CC[C@@H]1O | 93.1% |  |

Test: BET inhibitor-based combinations targeting novel dependencies in MECOM-rearranged (r) AML: AML-194 cell line (AID 2202237; further: nearly all actives have a fitted effect of over 40% in size;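 on viability (% of control): plate controls were vehicle wells for no effect and wells without cells for full effect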)
Conditions: AML-194 (MECOM-r AML) viability, CellTiter-Glo, 48 h; series mostly up to 46 µM; viability (% of control): at the top concentration
Method in brief: as §1

| Structure (SMILES) | viability (% of control) | Potency |
| --- | --- | --- |
| O=S(=O)(c1cccc2c(I)cccc12)N1CCCNCC1 | 101% |  |
| COc1ccc2cc([C@H](C)C(=O)O)ccc2c1 | 108% |  |
| CC(C)N(CCC(=O)c1ccc2ccccc2c1)Cc1ccccc1 |  | 7.42 µM (active) |
| CCCc1nn(C)c2c(=O)[nH]c(-c3cc(S(=O)(=O)N4CCN(C)CC4)ccc3OCC)nc12 | 95.8% |  |
| COC(=O)[C@@H]1[C@H]2C[C@H]3c4[nH]c5ccccc5c4CCN3C[C@@H]2CC[C@@H]1O | 99.7% |  |

Source: PubChem BioAssay (NCATS)
